The results in this text go back to PubChem BioAssay (NCI).

Compounds without any hit were thinned out: in the full panel of roughly 79,000, 15% have a hit. Values without a mark were called inactive. Activity calls are given as the source filed them. Cut-off read from the data, not from the text of the source: active = growth inhibition above about 70%; inactive = the rest.

Assay [1] can be described thus: NCI Yeast Anticancer Drug Screen. Data for the rad50 strain (AID 155).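 Note: 0% = growth of vehicle-only cultures of the same strain.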 The settings on record: S. cerevisiae rad50 strain growth inhibition, active compounds read high. In outline: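 Relative growth inhibition (compound vs vehicle) was measured in yeast with a defined repair-gene alteration.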
Assay [2] is described as follows: NCI Yeast Anticancer Drug Screen. Data for the mec2-1 strain (AID 157). As to conditions: S. cerevisiae mec2-1 strain, active compounds read high. In outline:
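Using mec2-1 yeast: add compound, measure growth, express inhibition versus vehicle-treated cultures.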

The nature of assay [3]: NCI Yeast Anticancer Drug Screen. Data for the sgs1 mgt1 strain (AID 161).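 Note: 0% = growth of cultures given vehicle only.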 The settings on record: S. cerevisiae sgs1 mgt1 strain, active compounds read high. In outline: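 Compounds are added to genetically altered yeast, and growth is compared with cultures given vehicle alone to give percent inhibition.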
Assay [4] is described as follows: NCI Yeast Anticancer Drug Screen. Data for the cln2 rad14 strain (AID 165).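 Note: 0% = growth equal to vehicle treated cultures.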 The settings on record: S. cerevisiae cln2 rad14 strain, active compounds read high. In outline: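 Yeast strain cln2 rad14, bearing defects in cell cycle control and DNA repair, serves as the test system; values reflect growth inhibition compared with vehicle.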
The nature of assay [5]: NCI Yeast Anticancer Drug Screen. Data for the bub3 strain (AID 167). As to conditions: S. cerevisiae bub3 mutant strain, active compounds read high. In outline: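 Screening used yeast with an engineered genetic alteration affecting cell cycle control. Compound-exposed cultures were compared with vehicle cultures, and reduced growth was taken as inhibition.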
A short description of assay [6]: NCI Yeast Anticancer Drug Screen. Data for the mlh1 rad18 strain (AID 175). As to conditions: S. cerevisiae mlh1 rad18 strain growth inhibition, active compounds read high. In outline:
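Steps: expose repair-defective yeast to compound; measure growth; express inhibition against vehicle-treated controls.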

Setting [7] is: at 5.0 µM (retest, dose inferred, filed as 0.5).
Where [8] appears, read: at 50.0 µM (retest, dose inferred, filed as 5.0).

`CCN(CC)c1ccc(N=C2C=C(C(=O)Nc3cccc(Cl)c3)C(=O)c3ccccc32)c(C)c1`: the growth inhibition was -1% in assay [1] (setting [7]); -12% in assay [1] (setting [8]); -17.9% in assay [1] (at 50.0 µM); 8% in assay [2] (setting [7]); 32% in assay [2] (setting [8]); -7% in assay [2] (at 50.0 µM). Further, the growth inhibition was -30% in assay [3] (setting [7]); -23% in assay [3] (setting [8]); -9.25% in assay [3] (at 50.0 µM); -4% in assay [4] (setting [7]); -7% in assay [4] (setting [8]); 38.4% in assay [4] (at 50.0 µM). Further, the growth inhibition in assay [5] (setting [7]) was 0%; in assay [5] (setting [8]), -12%; in assay [5] (at 50.0 µM), -4.35%; in assay [6] (setting [7]), -34%; in assay [6] (setting [8]) it was -43%; in assay [6] (at 50.0 µM), -27.2%.
With `CC(=N/NC(=S)NCC(C)C)/C(C)=N\Nc1ccc(Cl)cc1`, the growth inhibition is 2% in assay [1] (setting [7]); 81% (active) in assay [1] (setting [8]); 95% (active) in assay [1] (at 50.0 µM); -1% in assay [2] (setting [7]); 79% (active) in assay [2] (setting [8]); 73.2% (active) in assay [2] (at 50.0 µM). Besides, the growth inhibition was 1% in assay [3] (setting [7]); 91% (active) in assay [3] (setting [8]); 92.4% (active) in assay [3] (at 50.0 µM); -4% in assay [4] (setting [7]); 79% (active) in assay [4] (setting [8]); 72.8% (active) in assay [4] (at 50.0 µM). Further, the growth inhibition in assay [5] (setting [7]) was -4%; in assay [5] (setting [8]), 82% (active); in assay [5] (at 50.0 µM) it was 93.7% (active); in assay [6] (setting [7]) it was 0%; in assay [6] (setting [8]) it was 90% (active); in assay [6] (at 50.0 µM), 92% (active).
Regarding `Oc1cc(O)c2c(c1)OC(c1ccc(O)c(O)c1)C(OC1(c3cc(O)c(O)c(O)c3)Oc3cc(O)cc(O)c3C(O)C1O)C2` (stereo not given), the growth inhibition was -4% in assay [1] (setting [7]); 17% in assay [1] (setting [8]); -3.85% in assay [1] (at 50.0 µM); -5% in assay [2] (setting [7]); -27% in assay [2] (setting [8]); -18.2% in assay [2] (at 50.0 µM). Moreover, the growth inhibition is -14% in assay [3] (setting [7]); 6% in assay [3] (setting [8]); -15.9% in assay [3] (at 50.0 µM); -31% in assay [4] (setting [7]); 4% in assay [4] (setting [8]); -9.25% in assay [4] (at 50.0 µM). For the same molecule, the growth inhibition in assay [5] (setting [7]) is 8%; in assay [5] (setting [8]), -4%; in assay [5] (at 50.0 µM) it was -33.5%; in assay [6] (setting [7]), -5%; in assay [6] (setting [8]), 12%; in assay [6] (at 50.0 µM), 42.5%.
In the case of `Cc1cc2c(c([N+](=O)[O-])c1C)C(=O)C(Br)=C(N)C2=O`, the growth inhibition in assay [1] (setting [7]) was 95% (active); in assay [1] (setting [8]), 98% (active); in assay [1] (at 50.0 µM) it was 93.5% (active); in assay [2] (setting [7]), 79% (active); in assay [2] (setting [8]) it was 99% (active); in assay [2] (at 50.0 µM), 97.8% (active). For the same molecule, the growth inhibition is 96% (active) in assay [3] (setting [7]); 17% in assay [3] (setting [8]); 98.8% (active) in assay [3] (at 50.0 µM); 45% in assay [4] (setting [7]); 98% (active) in assay [4] (setting [8]); 98.3% (active) in assay [4] (at 50.0 µM). The growth inhibition in assay [5] (setting [7]) was 87% (active); in assay [5] (setting [8]), 96% (active); in assay [5] (at 50.0 µM), 94% (active); in assay [6] (setting [7]) it was 93% (active); in assay [6] (setting [8]) it was 99% (active); in assay [6] (at 50.0 µM), 98% (active).
Regarding `CC1(C)CC(O)C(O)C1` (stereo not given), the growth inhibition is -2% in assay [1] (setting [7]); -2% in assay [1] (setting [8]); -4% in assay [1] (at 50.0 µM); 2% in assay [2] (setting [7]); 0% in assay [2] (setting [8]); 7.25% in assay [2] (at 50.0 µM). In addition, the growth inhibition is 0% in assay [3] (setting [7]); -1% in assay [3] (setting [8]); 12.6% in assay [3] (at 50.0 µM); -2% in assay [4] (setting [7]); -13% in assay [4] (setting [8]); 67.5% in assay [4] (at 50.0 µM). Further, the growth inhibition in assay [5] (setting [7]) was 2%; in assay [5] (setting [8]) it was 11%; in assay [5] (at 50.0 µM), -1.7%; in assay [6] (setting [7]), -1%; in assay [6] (setting [8]) it was -4%; in assay [6] (at 50.0 µM), -5.6%.
For `COc1cc2c3c(c4ccc(OC)c(OC)c4c2cc1OC)CN1CCC[C@@H]1C3`, the growth inhibition in assay [1] (setting [7]) was 11%; in assay [1] (setting [8]), 95% (active); in assay [1] (at 50.0 µM) it was 92% (active); in assay [2] (setting [7]), 8%; in assay [2] (setting [8]), 99% (active); in assay [2] (at 50.0 µM) it was 93.5% (active). Moreover, the growth inhibition in assay [3] (setting [7]) was 15%; in assay [3] (setting [8]), 96% (active); in assay [3] (at 50.0 µM) it was 93% (active); in assay [4] (setting [7]) it was 1%; in assay [4] (setting [8]), 92% (active); in assay [4] (at 50.0 µM), 91.2% (active). Also, the growth inhibition is 8% in assay [5] (setting [7]); 98% (active) in assay [5] (setting [8]); 92.3% (active) in assay [5] (at 50.0 µM); -29% in assay [6] (setting [7]); 93% (active) in assay [6] (setting [8]); 88.5% (active) in assay [6] (at 50.0 µM).
For `CC(CO)(CO)Cc1ccccc1`, the growth inhibition in assay [1] (setting [7]) is 1%; in assay [1] (setting [8]), -6%; in assay [1] (at 50.0 µM), 96.5% (active); in assay [2] (setting [7]), -2%; in assay [2] (setting [8]), 6%; in assay [2] (at 50.0 µM), 97.9% (active). Besides, the growth inhibition in assay [3] (setting [7]) is 0%; in assay [3] (setting [8]), -5%; in assay [3] (at 50.0 µM), 80.5% (active); in assay [4] (setting [7]) it was -3%; in assay [4] (setting [8]) it was -4%; in assay [4] (at 50.0 µM), 92.3% (active). The growth inhibition was -1% in assay [5] (setting [7]); 1% in assay [5] (setting [8]); 94% (active) in assay [5] (at 50.0 µM); 2% in assay [6] (setting [7]); -3% in assay [6] (setting [8]); 93.2% (active) in assay [6] (at 50.0 µM).
On to `Cc1[nH]c2c(C)c3c([nH]c4ccc(Cl)cc43)c(C)c2c(=O)c1C`, for which the growth inhibition was -8% in assay [1] (setting [7]); 12% in assay [1] (setting [8]); 61.1% in assay [1] (at 50.0 µM); -24% in assay [2] (setting [7]); 0% in assay [2] (setting [8]); 14.2% in assay [2] (at 50.0 µM). Besides, the growth inhibition is -14% in assay [3] (setting [7]); 3% in assay [3] (setting [8]); 23.9% in assay [3] (at 50.0 µM); -17% in assay [4] (setting [7]); 6% in assay [4] (setting [8]); 13.7% in assay [4] (at 50.0 µM). Moreover, the growth inhibition in assay [5] (setting [7]) was -10%; in assay [5] (setting [8]), -3%; in assay [5] (at 50.0 µM) it was 8.65%; in assay [6] (setting [7]), -19%; in assay [6] (setting [8]), -2%; in assay [6] (at 50.0 µM), 39.1%.
`O=S(=O)(CC(Br)Br)c1ccccc1`: the growth inhibition in assay [1] (setting [7]) is 13%; in assay [1] (setting [8]), 99% (active); in assay [1] (at 50.0 µM), 99.5% (active); in assay [2] (setting [7]), 18%; in assay [2] (setting [8]), 100% (active); in assay [2] (at 50.0 µM), 98.5% (active). Besides, the growth inhibition was 3% in assay [3] (setting [7]); 99% (active) in assay [3] (setting [8]); 41% in assay [3] (at 50.0 µM); 7% in assay [4] (setting [7]); 99% (active) in assay [4] (setting [8]); 74.8% (active) in assay [4] (at 50.0 µM). In addition, the growth inhibition in assay [5] (setting [7]) was 34%; in assay [5] (setting [8]), 99% (active); in assay [5] (at 50.0 µM) it was 99.5% (active); in assay [6] (setting [7]), 11%; in assay [6] (setting [8]), 99% (active); in assay [6] (at 50.0 µM), 30.9%.
Take `COC([C@@H](OC(=O)c1ccccc1)[C@H](OC(=O)c1ccccc1)C(O)COC(=O)c1ccccc1)n1cc(C)c(=O)[nH]c1=O` (stereo not given in full): the growth inhibition was -8% in assay [1] (setting [7]); 26% in assay [1] (setting [8]); 17.1% in assay [1] (at 50.0 µM); -8% in assay [2] (setting [7]); 18% in assay [2] (setting [8]); 49.5% in assay [2] (at 50.0 µM). Besides, the growth inhibition in assay [3] (setting [7]) was 4%; in assay [3] (setting [8]) it was 33%; in assay [3] (at 50.0 µM), 65.5%; in assay [4] (setting [7]), 8%; in assay [4] (setting [8]), 57%; in assay [4] (at 50.0 µM) it was 53.5%. The growth inhibition was -19% in assay [5] (setting [7]); 28% in assay [5] (setting [8]); 71.8% (active) in assay [5] (at 50.0 µM); -3% in assay [6] (setting [7]); 69% in assay [6] (setting [8]); 67.3% in assay [6] (at 50.0 µM).
